Screening results deposited in PubChem by several laboratories.
An excerpt weighted towards active compounds, which were near 4.6% of everything screened.
ADAM17 inh – inhibits human ADAM17 | P78536 | inhibition, % at 6.95 µM | 0.83% of 370,000 active | recombinant ADAM17, EDANS/DABCYL FRET peptide cleavage;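 active = inhibition above the mean of compounds lying between control limits plus 3 SD, set per campaign, cut at about 8.5% in these data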;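 also: 0% = DMSO-only wells as the low control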
Target sequence (P78536 215-824 limits assumed): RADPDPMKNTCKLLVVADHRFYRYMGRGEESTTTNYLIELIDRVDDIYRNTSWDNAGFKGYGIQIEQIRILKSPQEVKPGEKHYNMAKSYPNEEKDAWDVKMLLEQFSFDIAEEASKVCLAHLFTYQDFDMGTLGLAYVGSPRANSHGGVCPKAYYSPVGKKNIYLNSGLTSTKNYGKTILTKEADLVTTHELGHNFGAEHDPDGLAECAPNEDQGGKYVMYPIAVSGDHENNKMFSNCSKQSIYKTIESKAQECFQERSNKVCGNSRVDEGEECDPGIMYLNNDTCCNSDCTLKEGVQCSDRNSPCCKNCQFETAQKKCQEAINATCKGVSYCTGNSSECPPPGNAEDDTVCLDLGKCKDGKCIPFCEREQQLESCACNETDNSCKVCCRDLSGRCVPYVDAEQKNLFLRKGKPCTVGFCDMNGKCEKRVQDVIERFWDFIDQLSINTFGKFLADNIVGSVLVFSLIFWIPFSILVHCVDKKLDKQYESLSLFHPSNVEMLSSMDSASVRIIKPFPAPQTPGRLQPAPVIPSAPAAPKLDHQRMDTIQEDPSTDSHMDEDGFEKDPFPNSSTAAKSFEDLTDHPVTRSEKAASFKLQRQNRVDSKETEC
GRIN3A LBD mod – modulators (binders) of human NR3A ligand-binding domain. NR3A LBD differential scanning fluorimetry, Tm shift; 0% = protein alone, 100% = glycine-bound protein. Tm shift relative to glycine control, % at 25 µM. 2.5% of 340,000 active;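 active = melting temperature shift of at least 10% of the positive control shift, at one fixed dose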
ADAM10 inh – inhibits human ADAM10; recombinant ADAM10, EDANS/DABCYL FRET peptide cleavage, 3 h; 0.62% of 370,000 active; inhibition, % at 7 µM;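 active = inhibition above a per-campaign cutoff equal to the mean of compounds falling between control-based bounds plus 3 SD, cut at about 20% in these data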;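 also: 0% = DMSO wells while the 100% control is not disclosed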
proKLK7 act – proKLK7 (human) activation, primary screen; P49862; purified proKLK7, EDANS-DABCYL substrate fluorescence; 100% is mature enzyme control, 0% vehicle; activation, % at 7 µM; 0.9% of 370,000 active;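 active = activation above the mean of all tested compounds plus 3 SD, computed per campaign excluding outliers beyond control limits, cut at about 13% in these data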
FAS-TE inh – inhibitors of human fatty acid synthase thioesterase domain; P49327; recombinant FAS-TE, OMFH fluorogenic substrate, fluorescence endpoint; inhibition, % at 15 µM; 0.67% of 360,000 active; AID 602261;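 active = compounds whose normalised, plate-corrected inhibition of enzyme fluorescence in the single-dose primary screen is 50% or more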;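 also: 0% = DMSO with enzyme and 100% = substrate without enzyme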
ADAM10 counter – inhibits human ADAM10 in ADAM17 exosite counter-screen. AID 743256. inhibition, % at 6.95 µM. recombinant ADAM10, EDANS/DABCYL FRET peptide cleavage, 3 h. shares compounds with ADAM17 inh. 47% of 2,900 active;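 active = mean inhibition over the triplicate runs exceeds the activity threshold set in the earlier primary screen, cut at about 20% in these data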;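 also: 0% = DMSO wells and 100% = marimastat wells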
ADAM17 confirm – confirmation of inhibitors of human ADAM17. inhibition, % at 6.95 µM. shares compounds with ADAM17 inh. 65% of 2,900 active. recombinant ADAM17, EDANS/DABCYL QFRET peptide cleavage;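 active = mean inhibition across replicates above the hit cutoff set in the primary screen, cut at about 8.5% in these data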;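 also: 0% = DMSO wells and 100% = marimastat wells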
* marks the source's active call; other numbers are inactive results; i = inactive; . = no result shown.

SMILES	ADAM17 inh	GRIN3A LBD mod	ADAM10 inh	proKLK7 act	FAS-TE inh	ADAM10 counter	ADAM17 confirm
CCC(C)[C@H](N)c1nnc(SCC(=O)c2ccc(Cl)cc2)o1 (stereo not given in full)	9.2*	1.6	14.6	-1.0	-3.3	-7.8	-0.3
c1ccc(Cc2cnc(N3CCN(Cc4ccc5c(c4)OCCO5)CC3)nc2)cc1	10.6*	.	5.5	0.5	.	3.0	3.8
Cc1ccc(C(=O)c2ccccc2C(=O)OCC(=O)Nc2ccc(SC(F)F)cc2)cc1	12.6*	-486.5	18.5	-0.6	34.6	34.9*	17.6*
COc1ccccc1-c1csc(C(O)(c2ccccc2)C(F)(F)F)n1 (stereo not given)	10.3*	.	16.6	1.1	22.1	33.6*	19.0*
COc1ccc(CNC(=O)C2CCN(C(=O)[C@@H](CC(C)C)NC(=O)OC(C)(C)C)CC2)cc1	8.6*	.	2.0	-0.1	1.4	-7.2	-3.3
CCOc1ccc(NS(=O)(=O)c2ccc3[nH]c(=O)cc(C(=O)O)c3c2)cc1	0.0	3.0	3.9	-1.0	-0.8	.	.
CC1CCCCC1N(C(=O)c1cc(C2CC2)on1)C1CCCCCC1 (stereo not given)	-3.9	.	1.7	0.5	.	.	.
O=C1CCC[C@H]2C[C@H](NCc3ccc(Cl)c(Cl)c3)CC[C@]23CCCN13	-3.1	.	-0.8	.	.	.	.
C[C@H](CCCCC1(C)OCCO1)CCC(=O)N(c1ccccc1)c1ccccc1	1.1	.	3.6	0.6	.	.	.
COCCCN1C(=O)[C@H](CC(=O)NCCCCc2ccccc2)[C@]2(C(=O)OC)CCCCC=C12	0.0	.	2.9	0.0	.	.	.
CC(NC(=O)COC(=O)C1(C)CC1(Cl)Cl)c1ccccc1 (stereo not given)	8.8*	0.1	1.8	-0.5	-5.8	30.1*	9.5*
COC(=O)[C@]12C[C@H](CC(=O)NCCCN3CCCC3=O)C(=O)N(Cc3cccc4ccccc34)C1=C[C@H](C(C)C)O[C@@H]2C1CC1	-4.9	.	-4.4	0.1	.	.	.
COc1ccc(-c2nc(CCl)cs2)cc1OC	-65.6	0.8	-176.1	0.8	-0.7	.	.
C/C=C/C(=O)OCC(=O)Nc1nc2ccc(C)cc2s1	9.3*	-1.7	16.2	-0.5	-3.6	-11.2	-1.9
CCCN(C(=O)CCc1cn(CCC)c2ccccc12)c1ccc(Oc2cccnc2)cc1	5.0	.	9.5	0.8	.	.	.
CN(C)C(=O)CCc1ccc2c3c([nH]c2c1)[C@]1(CCC2CCCC2)[C@@H](C(=O)N2CCOCC2)C[C@H](CC(=O)NC(C)(C)C)C(=O)N1CC3	-4.5	-1.1	-12.7	0.2	33.3	.	.
Cc1ccc(CN(CC(=O)N/N=C/c2ccccc2[N+](=O)[O-])S(=O)(=O)c2ccc(C)cc2)cc1	9.1*	-18.6	13.2	-0.2	22.8	33.0*	14.2*
C=CCNC(=O)CN(C(=O)c1csc2ccc(Cl)cc12)c1cccc(Br)c1	3.8	.	5.1	0.1	.	.	.
CCOC(=O)CSC1=C(C#N)C(c2ccc(F)cc2)C(C(C)=O)=C(C)N1 (stereo not given)	9.9*	-0.7	12.5	0.8	9.8	-12.9	-0.3
CCN(CC(=O)Nc1c(F)cccc1F)C(=O)c1ccc(S(=O)(=O)N2CCC(C)CC2)cc1	10.5*	0.5	11.8	-0.3	-4.2	10.5	7.3
COC(=O)[C@H](CC(C)C)N(CCCc1cn(Cc2ccc(C)cc2)nn1)S(=O)(=O)c1ccc(F)cc1Br	6.0	.	15.9	0.3	.	.	.
O=C(c1ccccc1)N1N=C(c2cccs2)CC1c1ccccc1O (stereo not given)	3.8	-3.0	11.9	0.3	13.4	.	.
Fc1cccc(CNC(=S)OC2CCC23CCC(c2ccccc2)CC3)c1 (stereo not given)	-3.6	.	-7.6	-0.6	.	.	.
COC(=O)c1ccc(Oc2c(C(F)(F)F)oc3c(CN4CCN(C)CC4)c(O)ccc3c2=O)cc1	-8.3	-0.9	-14.4	7.8	-4.9	.	.
CCc1cc(C(=O)OC)c(NC(=O)C2CC(=O)NN2Cc2ccccc2)s1 (stereo not given)	9.3*	0.0	4.9	1.1	11.2	14.8	14.6*
SMILES	ADAM17 inh	GRIN3A LBD mod	ADAM10 inh	proKLK7 act	FAS-TE inh	ADAM10 counter	ADAM17 confirm
CC(C)=CCc1c2c(c3occ(-c4ccc(O)cc4)c(=O)c3c1O)C=CC(C)(C)O2	9.5*	25.1*	19.0	0.3	28.7	21.3*	15.2*
COc1cc(NC(=O)C2CCCN(S(=O)(=O)c3ccc(Cl)s3)C2)cc(OC)c1 (stereo not given)	10.1*	.	4.6	-0.1	.	35.4*	19.1*
CCOC(=O)C1=C(C(=O)OCC)C2N(Cc3ccc(C#N)cc3)c3ccccc3[C@@]23C[C@@H](C(=O)OC)N(S(=O)(=O)c2ccc(OC)cc2)C3=N1 (stereo not given in full)	11.9*	.	16.3	-0.1	.	19.4	11.9*
N/C(=N\N=C\c1ccc2c(c1)OCO2)c1nonc1N	9.8*	-2.8	19.6	-0.3	-1.4	10.6	6.1
Cn1cnnc1SCC(=O)c1cccc([N+](=O)[O-])c1	8.7*	0.7	9.8	-0.4	-1.3	2.5	2.6
CC(=O)NC(c1cccs1)c1cc([N+](=O)[O-])c2cccnc2c1O (stereo not given)	10.6*	-7.0	14.9	0.2	10.9	36.4*	18.9*
O=C(CCCc1c[nH]c2ccccc12)Nc1ccc2ccccc2c1	10.0*	23.6*	7.7	-0.1	23.5	1.5	4.3
C#CCNC(=O)C[C@H]1C[C@@]2(C(=O)OC)C(=C[C@H](COCc3ccccc3)O[C@@H]2C)N(Cc2cccc3ccccc23)C1=O	-0.2	.	3.2	0.6	.	.	.
CC(=O)c1cccc(NS(=O)(=O)c2ccc(N/C=C\C(=O)c3ccc(F)cc3)cc2)c1	-1.0	1.1	-9.4	-6.8	9.1	.	.
CCc1ccc(N2CC(C(=O)Nc3ccc(C)c(S(=O)(=O)N4CCOCC4)c3)CC2=O)cc1 (stereo not given)	9.8*	-4.5	7.3	0.4	6.7	1.6	2.6
CSCCCNc1nc(C)nc2c1nnn2Cc1ccccc1	-1.8	.	3.2	0.1	.	.	.
CCOC(=O)C1(CC2CCCCO2)CCN(C(=O)Nc2cccc(SC)c2)CC1 (stereo not given)	9.2*	10.9*	2.3	-0.2	5.8	2.8	0.4
COC(=O)[C@]12C[C@H](CC(=O)NCc3ccccc3)C(=O)N(Cc3cccc4ccccc34)C1=C[C@H](C1CCCC1)O[C@@H]2C	10.4*	.	17.4	1.1	.	25.1*	17.1*
COC(=O)c1nn(-c2ccccc2)c(Sc2ccc(Br)cc2)c1/C=N/O	11.2*	-0.5	3.6	-0.6	-20.5	10.7	4.4
